Some test systems named below: NCI-H23 lung; NCI-H226 lung; NCI-H322M lung; HOP-62 NSCLC; NCI-H460 lung; HOP-92 NSCLC; NCI-H522 lung; A549/ATCC NSCLC; 786-0 renal; COLO 205 colon.
Assay in all cases: NCI-60 one-dose screen, 48 h (100 = growth as untreated, 0 = no growth, -100 = all killed)
Common to all, as to settings: 10 µM unless noted

Data on 13 compounds can be found in PubChem BioAssay (NCI).

This is part of a sample that, as a whole, favours compounds with a hit. Of some 83,000 tested, about 20% had one in any assay.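 Testing used 96-well plates and a 48-hour single-concentration exposure. Example: -40 means 40% of the starting cells died.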 A number with no mark means an inactive call. The source made the active and inactive calls. The calls were made as follows: active = growth percent below 10; inactive = the rest.

On to `O=C(NCc1ccc(Cl)cc1Cl)C1CCC(=O)N1c1cccs1` (stereo not given), for which the growth with NCI-H23 lung is 91%; in the assay with NCI-H226 lung it was 103%; in the assay on NCI-H322M lung, 104%; in the assay on HOP-62 NSCLC, 92.9%; with NCI-H460 lung, 104%; in the assay with HOP-92 NSCLC, 103%. Further, the growth in the assay with NCI-H522 lung is 76.8%; in the assay with A549/ATCC NSCLC it was 86.3%; in the assay on 786-0 renal, 94%; in the assay on COLO 205 colon it was 96.8%.

Consider `CCOC(=O)C1=C(N)Oc2c(sc3c(F)cccc23)C1c1ccc(O)cc1` (stereo not given), for which the growth in the assay with NCI-H23 lung was 30.8%; with NCI-H226 lung, 55.2%; in the assay with NCI-H322M lung it was 67.5%; in the assay with HOP-62 NSCLC, 55.4%; in the assay with NCI-H460 lung, 30.4%; in the assay with HOP-92 NSCLC, 34.6%. For the same compound, the growth with NCI-H522 lung is 26.9%; with A549/ATCC NSCLC, 40.5%; in the assay with 786-0 renal, 59.6%; in the assay on COLO 205 colon, 79.5%.

`Cn1cc(-c2csc(-c3c[nH]c4ccc(Br)cc34)n2)c2ccnc(Cl)c21`: the growth was 62.1% in the assay on NCI-H23 lung; 59.4% in the assay on NCI-H226 lung; 67.1% in the assay with NCI-H322M lung; 101% with HOP-62 NSCLC; 9.96% (active) in the assay with NCI-H460 lung; 64.2% in the assay on HOP-92 NSCLC. In addition, the growth with NCI-H522 lung was 56.3%; in the assay with A549/ATCC NSCLC, 42.4%; in the assay with 786-0 renal, 47%; in the assay with COLO 205 colon, 42.5%.

Consider `O=C1Nc2ccc(C(=O)O)cc2/C1=N/c1nnc(Sc2ccccc2)s1`, for which the growth in the assay on NCI-H23 lung was 104%; in the assay with NCI-H226 lung, 98.5%; with NCI-H322M lung, 116%; in the assay with HOP-62 NSCLC, 95%; in the assay with NCI-H460 lung, 107%; in the assay with HOP-92 NSCLC it was 102%. Also, the growth in the assay on NCI-H522 lung is 94.3%; in the assay with A549/ATCC NSCLC it was 99.9%; with 786-0 renal it was 102%; in the assay on COLO 205 colon it was 124%.

For the compound `O=c1c2cnn(-c3ccccc3)c2n2c(CN3CCOCC3)nnc2n1-c1ccccc1`, the growth with NCI-H23 lung is 108%; with NCI-H226 lung, 104%; in the assay on NCI-H322M lung it was 108%; with HOP-62 NSCLC it was 78.1%; with NCI-H460 lung, 102%; with HOP-92 NSCLC it was 81.3%. For the same compound, the growth was 41.2% in the assay with NCI-H522 lung, 76.9% in the assay with A549/ATCC NSCLC, 92.6% in the assay on 786-0 renal and 96.5% with COLO 205 colon.

As for `CN(C)c1ccc(C(=O)OCCCCCCl)cc1`, the growth in the assay with NCI-H23 lung was 90.7%; in the assay on NCI-H226 lung, 99%; in the assay on NCI-H322M lung, 85.4%; in the assay on HOP-62 NSCLC, 91.8%; with NCI-H460 lung it was 104%; in the assay on HOP-92 NSCLC, 89.3%. The growth was 89.2% in the assay with NCI-H522 lung, 100% in the assay with A549/ATCC NSCLC, 95.3% with 786-0 renal and 110% in the assay on COLO 205 colon.

Consider `Cc1cc(=O)oc2cc(OCc3nn4c(Nc5nc6ccccc6s5)c(-c5ccccc5)nc4s3)ccc12`, for which the growth in the assay with NCI-H23 lung is 83.3%; in the assay on NCI-H226 lung, 92.2%; with NCI-H322M lung, 90.7%; in the assay with HOP-62 NSCLC, 90.2%; in the assay on NCI-H460 lung it was 83.8%; with HOP-92 NSCLC, 77.1%. Also, the growth in the assay on NCI-H522 lung is 76.6%; in the assay with A549/ATCC NSCLC it was 94.4%; with 786-0 renal, 103%; with COLO 205 colon, 104%.

With `COC(=O)c1nc(-c2ccccc2)oc1S(=O)(=O)Cc1ccccc1`, the growth with NCI-H23 lung was 96.8%; in the assay on NCI-H226 lung, 96.1%; with NCI-H322M lung, 98.1%; in the assay on HOP-62 NSCLC it was 99.2%; in the assay with NCI-H460 lung it was 107%; in the assay on HOP-92 NSCLC it was 87.2%. For the same compound, the growth with NCI-H522 lung was 38.1%; in the assay on A549/ATCC NSCLC, 96.5%; in the assay on 786-0 renal, 71.4%; with COLO 205 colon, -43% (active).

For `O=C(/C=C/c1ccco1)Nc1ncc(Cc2cccc(C(F)(F)F)c2)s1`, the growth in the assay with NCI-H23 lung is 22.4%; in the assay with NCI-H226 lung it was 33.2%; in the assay with NCI-H322M lung, 30.4%; with HOP-62 NSCLC it was 1.31% (active); in the assay on NCI-H460 lung, -0.329% (active); in the assay with HOP-92 NSCLC, 64.3%. Besides, the growth in the assay with NCI-H522 lung is -15% (active); with A549/ATCC NSCLC it was 11.6%; in the assay on 786-0 renal, 12.6%; in the assay with COLO 205 colon, -47.5% (active).

`CNC(=O)c1ccccc1Oc1nc(Nc2cc(OC)c(OC)c(OC)c2)ncc1Br`: the growth is 55.2% in the assay on NCI-H23 lung; 21.8% in the assay with NCI-H226 lung; 58.5% in the assay on NCI-H322M lung; 49.7% in the assay on HOP-62 NSCLC; 43.9% in the assay on NCI-H460 lung; 60.6% with HOP-92 NSCLC. Further, the growth in the assay with NCI-H522 lung is 53.9%; in the assay with A549/ATCC NSCLC, 46.4%; in the assay on 786-0 renal, 48.9%; with COLO 205 colon, -12.6% (active).

`COc1ccc2cc1Oc1ccc(cc1)C[C@H]1c3c(cc4c(c3Oc3cc5c(cc3OC)CCN(C)[C@@H]5C2)OCO4)CCN1C`: the growth in the assay on NCI-H23 lung is 75.9%; in the assay with NCI-H226 lung, 87.4%; in the assay on NCI-H322M lung, 56%; with HOP-62 NSCLC, 115%; in the assay on NCI-H460 lung it was 59.4%; with HOP-92 NSCLC, 52.6%. Also, the growth is -18.8% (active) in the assay with NCI-H522 lung, 47.2% with A549/ATCC NSCLC, 53.5% in the assay on 786-0 renal and 109% in the assay with COLO 205 colon.

For `COc1cc2c(cc1OCCCN1CCN(CCCOc3cc4c(cc3OC)C(=O)N3CC(F)(F)C[C@H]3C=N4)CC1)N=C[C@@H]1CC(F)(F)CN1C2=O`, the growth with NCI-H23 lung was 54%; in the assay with NCI-H226 lung it was 95.5%; in the assay on NCI-H322M lung, 97.9%; in the assay with HOP-62 NSCLC, 97.4%; in the assay with NCI-H460 lung, 27%; in the assay on HOP-92 NSCLC it was 10.8%. Also, the growth is -14.3% (active) in the assay on NCI-H522 lung, 94.4% with A549/ATCC NSCLC, 86.2% with 786-0 renal and 43.1% in the assay on COLO 205 colon.

As for `O=C(N/N=C/c1ccc(Cl)cc1)c1[nH]c2ccc(Cl)cc2c1-c1ccccc1`, the growth with NCI-H23 lung was 42.1%; in the assay with NCI-H226 lung, 10.9%; with NCI-H322M lung, 37.6%; with HOP-62 NSCLC, 23.9%; with NCI-H460 lung, 4.43% (active); with HOP-92 NSCLC it was -7.26% (active). The growth with NCI-H522 lung is -32% (active); in the assay on A549/ATCC NSCLC it was 42.9%; in the assay on 786-0 renal, 22.1%; in the assay with COLO 205 colon it was -72.4% (active).
